The whole screen tested about 53,000 sequences, of which about 3,700 (7%) were called active.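 The calls were made as follows: active = gene knockdowns whose robust z-score for IL-1 alpha signal is at least 2 or at most -2, so actives lie on both sides; inactive = the rest.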 The full list was thinned out, with actives kept by preference.

The nature of this experiment: Components of the Cytosolic LPS Sensing Pathway: Gene Identification via Genome-wide siRNA Screen.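 Also: robust z of the log signal after scaling to non-targeting control siRNA wells of the plate.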 The following applies: RAW264.7 macrophages, IL-1a HTRF, actives lie on both sides, screened at 100 nM (by protocol), cells primed 5 h with Pam3CSK4 first. Summed up: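 IL-1a HTRF of supernatants after 24 hour LipidA transfection of Pam3CSK4-primed (5 hours) RAW264.7 cells, 48h post-siRNA transfection (100 nM). Scores: percent of plate negative-control median, then log-based robust z-score.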
On the technique in general: In TR-FRET formats the signal depends on donor and acceptor labels being close together.
“GGAAGGUCAAGUCUUUUCUTT against Tesk1”: the z-score was 1.46 (inactive). Next, GGUUUAUGAGCUCUACGCCTT against Tmem11: -0.843 (inactive).

As for GGAUAAGAGACAAUGAAUUTT against Fut7, the z-score was -1.19 (inactive). The value for GCACCUCGGUCAUUUAUAUTT against Mettl14 was -2.51 (active); that for CCCGAAGAGCAAAAAAGAUTT against 1110004F10Rik was -1.5 (inactive); that for GGACAUUUUAGUUGUCUUGTT against Slc38a4 was -0.607 (inactive).

For the sequence GGUAGUCAUACAGAUAUGUTT against Hey2, the z-score is 0.973 (inactive).

In the case of GGUUGUCUUUCUACUCGGGTT against Plpp1, the z-score was 1.37 (inactive).

With “GGUCUGAGCCUUGUCUUUATT against Pdx1”, the z-score was 2.92 (active). Next, GCCAUUCUAGAACCUGUAGTT against Zwint: -1.65 (inactive). Next, GGAUCAACAGUCAAUUGUGTT against Tax1bp1: -2.16 (active); GGUCCUUCAACGGAAGGGATT against Tagap: 0.196 (inactive); GGCCUUUGAGGUCUACAUATT against Icam2: 0.323 (inactive). The value for GGAAUACGAAGAGAUUAUATT against Zw10 was 0.65 (inactive); that for GGAGGUGAUGCAGAUGCUGTT against Gpi1 was 3.06 (active). As to CCGUUGGAGGUAAUUAGGATT against Dot1l, the z-score was 0.463 (inactive).

Turning to GGCAGUUGUGAACUUUCUCTT against Telo2, the z-score was 0.243 (inactive).

With GGAAUCGAGAUAUAAAAGGTT against Olfr352, the z-score is -1.29 (inactive). Next, GGAAGUUUGCUCCAGCCUUTT against Tmem33: -0.202 (inactive). The value for CGAGCACCUAUUCAUCAUATT against Tdo2 was 0.889 (inactive); that for CGGUGACAUUUGUGAAACUTT against Smn1 was -2.05 (active); that for GCAUAUGGACUUUCUGUCATT against Iws1 was -0.157 (inactive). Next, CGCCUACAGCUCUAUCUUATT against 2700062C07Rik: 1.05 (inactive); GGGCACUGACAAACGUAUUTT against Olfr433: -0.34 (inactive); CAUUGUCAUUCUGCUGGCATT against Olfr1249: -0.0752 (inactive).

Turning to GGCACAGCUUGCUGAAGCUTT against Atp11b, the z-score is -1.76 (inactive). For GGAGCUAAGUGAUUUUAGATT against Mtf1, the z-score is 0.403 (inactive). Next, GGAACCAGUGCUGCAUUUATT against Defb41: -2.05 (active). Turning to “GGAGGCUGAGUAUUGGCUUTT against Pi4k2b”, the z-score was -1.06 (inactive). Next, GGUGAGAUGGUUCAACAUGTT against Olfr77: 1.7 (inactive); CGUUUGUUACUCUUCAGCUTT against Olfr1461: -1.07 (inactive); GGGCAAGAACUACAUCUGCTT against Wdr18: -0.288 (inactive). Next, GGUGAAGAGGAAGAUCCUGTT against Ctdnep1: 0.421 (inactive).

Turning to GUCCCUGAACCUGUGGUAUTT against Emp3, the z-score was 1.26 (inactive). Next, GGAAACAAAUGAGUGCCUGTT against Bloc1s5: 2.02 (active); GGUUAUAGCAUCCUUAACUTT against Tmem208: 1.06 (inactive); GGCAACAAAAAAAUCCCAATT against Cd160: -0.647 (inactive). Regarding GGAGAUCCUUAAGCUGUUGTT against Aen, the z-score was -2.37 (active).

For “GGUGGUCUUUUCCCAGCAGTT against Msrb3”, the z-score is 0.793 (inactive). Next, GCAAAUUAAGCACUGUAAGTT against Dennd1b: 0.379 (inactive); CGAGCUUUGAAAGUUUAAUTT against Pcsk2: 0.591 (inactive). Next, GGAUGUGAUCAUAGCAUGGTT against Slc35e1: -2.07 (active); CCUCAGGAUACAGACCCACTT against Frg2f1: -0.35 (inactive).

Turning to GGUAAUCCUGACUUCGUGGTT against Asb17, the z-score is 0.915 (inactive). Turning to GCGAGAUUCUUAAAGAAAUTT against Brdt, the z-score is 0.645 (inactive). The value for GGAAGUAAAAACAUACCUUTT against Chac2 was 2.02 (active); that for GGAGUGAGACAAGUGUAUGTT against Sprr1a was -0.0345 (inactive); that for GGCUAUUUAUAAGUCCAGUTT against Uso1 was -0.307 (inactive). As for GCAAACGACUGUGACAAAATT against Ly6m, the z-score was -0.0028 (inactive).

Regarding GGAUCAUCUCCUCUACUCUTT against Olfr394, the z-score is -1.84 (inactive). The value for CGAAAAUCUUCUGGCUCACTT against Llgl2 was -0.922 (inactive). The value for GGAUCCUUAAUCGAUACACTT against Gng3 was 2.38 (active); that for GGCGCAUUACCAGAGCUUCTT against Tnpo2 was -0.425 (inactive); that for CCGUAGUAGAGAAAUUACATT against Exoc6 was 0.419 (inactive). The value for GGUUUUUCAGCUUUGGAACTT against Decr1 was -0.822 (inactive); that for “GGCAGUUAUCUCCUAAUGCTT against Zfp934” was -0.383 (inactive).

Regarding CCCAUCAAUAUCAUAUCCATT against Car7, the z-score is -2.34 (active). Turning to GCCUGAAUUUAGUGUUAAGTT against Hnmt, the z-score is 1.72 (inactive). On to UGAUGCUAAGACUGAACCATT against Olfr541, for which the z-score is -1.14 (inactive). As to CCUUCUAAACACUUGACUUTT against Ugt2b5, the z-score is 0.106 (inactive). The value for GGAAAUGUGGAGAGAAAAUTT against P2ry4 was 1.02 (inactive). The value for GGAAUGUAUCCAGGACUUCTT against Brd4 was -2.46 (active); that for ACCUGUGAUGGUGGAGACUTT against AF067061 was 0.577 (inactive). Turning to GGAUAAAGUUUAAGGAUGGTT against Vmn1r40, the z-score is -0.43 (inactive). In the case of CCGGAGCACCAUUAAGGUUTT against Nudt11, the z-score is 4.75 (active). The value for GGCGAAGAUUGAAAAAUGCTT against Ube3c was -0.407 (inactive). The value for GGAAAAGACUAACGAGCGGTT against Med11 was -0.703 (inactive). Take CGGGACCUUGUUGAUAACUTT against Tmem130: the z-score was 0.811 (inactive). The value for GGCUUCAUAAGAUCAAAGATT against Lca5l was -2.88 (active). With CCGUAGAGAUCAACAACACTT against Npepl1, the z-score was 0.799 (inactive). The value for GGAAAACUUUCAAAGAGAUTT against Mc4r was 0.24 (inactive). The value for GCACCUCUUGGACAAAAUUTT against Tsc1 was -1.59 (inactive); that for CCACUCAAGCGGUAAGGAUTT against Slc22a1 was 4.16 (active); that for GGAUGUGUUAUCGGUGCUCTT against Mup21 was -0.303 (inactive).

For the sequence GGCUCAUCCCAAUGCUAUATT against Sdc3, the z-score is 0.304 (inactive).

With GGUUCUGUCUUUUACUUUCTT against Olfr1496, the z-score was 0.232 (inactive). Next, CGAGAGUGAUGCGCAUUUCTT against Sf3b5: -3.04 (active); CGUAGAGCUCAGAGAAUUCTT against Dhx58: 0.614 (inactive). Next, CCAUCUCUCCAAAGGGCUGTT against Olfr32: 0.056 (inactive). Next, “GGCUCUUGAAAAAAACCCATT against Utp11”: 0.441 (inactive). In the case of GGUGGAAUAUAGCUUCAUCTT against Ifngr2, the z-score was 1.06 (inactive). The value for GGGAUAAGUACUCUGCUAATT against Sorcs3 was -0.146 (inactive); that for GGAGACAUUCCUGAAAGCUTT against Ankrd2 was -2.09 (active); that for GGCACGAGCUCUCAUCUUUTT against Slc27a4 was -0.752 (inactive). In the case of GGAAGGUGAUGAAUCAGCCTT against Wwtr1, the z-score was -2.74 (active). In the case of GGGAAGAAGAUGGAAUUUATT against Smoc1, the z-score was 1.22 (inactive). For GGUACCUGAGUCCAUCUCATT against Sntb1, the z-score was -0.219 (inactive).

Regarding GGAGAUACAGGAUAUUAUUTT against Nme5, the z-score was -0.0528 (inactive). The value for GGAAGAUAAAUGUCACAAATT against AA792892 was 0.392 (inactive); that for GGUGAAUUUGAUUGAUGAGTT against Ccnl2 was -2.3 (active); that for “GGUACCAUUCGUUCAAACCTT against 3830406C13Rik” was 0.416 (inactive). Consider CCAGACACAUAGGACAAAATT against Slco3a1, for which the z-score is -0.00454 (inactive). GGAGGAUAUUGGAACUGCCTT against Lrrc26: the z-score is 0.312 (inactive).

For GCGGUCACGUGUGAUGGAUTT against Zfp653, the z-score was 3.98 (active). For GGUCCUACCUUGAAGCUCCTT against Ado, the z-score was 0.816 (inactive).

For the sequence GGCAUUCCUCUUGAAUAUUTT against Dck, the z-score is -0.805 (inactive). On to CCUAGGUUUGAAGACUCCCTT against Asphd2, for which the z-score is -2.03 (active). The value for GGAAACCAGAAAAACUGAATT against Parg was 0.653 (inactive); that for GGUUCCACAGUGGCAAAUGTT against Vmn1r202 was 0.957 (inactive); that for GGUUCUGCACAUCUGAACATT against Cst3 was -0.109 (inactive). The value for GCUGAUGCUCCAUUGAAUGTT against Prr27 was 0.228 (inactive); that for GGACCUGGUAUCUCUAUAUTT against Rasgrp4 was -0.807 (inactive); that for GCCUUGGUACCAUAAUGCATT against Synm was 0.224 (inactive). For CCAGAUUCGAAUAUCUAAGTT against Mrps30, the z-score was 0.935 (inactive).

As to GGCAUCGAGAUUUAAUUGATT against Usp27x, the z-score is -0.179 (inactive). On to GGGAGACUGUGAAGCUUUATT against Elk4, for which the z-score is 3.22 (active). GGAUCAAUUGGCACUAGACTT against Zfp787: the z-score was -1.31 (inactive).

For the origin of these results see PubChem BioAssay AID1508600 (Functional Genomics Laboratory (NCATS/FGL), 2020).
